Several values for one entry are separate records, joined by “and”; a condition that tells them apart may be missing. Equal entries are not always repeated. Hit rate of the full screen: of about 1,300 compounds, about 1,000 (77%) were called active. About 7% were inconclusive and are not listed. The call rests on the fitted dose curve; in most records, active means well fitted inhibition curve with a large enough effect; inconclusive means small, poorly fitted or top-dose-only effect; inactive means no such curve, though single readings can be large or run the other way. So high a share suggests a set chosen from earlier hits. The list shows a part of the results.
Assay: qHTS of small molecules that selectively kill Giardia lamblia: Hit Validation.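 Further: viability measured as ATP content by luminescence so killing lowers signal; trophozoites exposed to compounds for 48 h anaerobically at 37 °C; nearly all actives have a fitted effect of over 65% in size.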
Settings: Giardia lamblia trophozoite viability, dose-response; series mostly up to 38.3 µM
In short: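 HTS viability screen: compound-treated trophozoites (100 cells/well) are kept anaerobic at 37 deg C for 48 hrs, and surviving cells are detected through ATP-dependent luminescence.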
With CC(C)N1CCc2c(sc(NC(=O)c3cc4cc([N+](=O)[O-])ccc4s3)c2C(N)=O)C1 the Potency was 2.59 µM (active).
With Cc1nonc1OCCn1c([N+](=O)[O-])cnc1C the Potency was 1.16 µM (active).
For Cc1nc2cc(NC(=O)c3ccc([N+](=O)[O-])s3)ccc2s1, the Potency was 0.65 µM (active).
With Cc1ccc(N/C(C(Cl)=C(Cl)Cl)=C(/Cl)[N+](=O)[O-])c(C)c1 the Potency was 0.818 µM (active).
For O=C(Nc1nc2ccccc2s1)c1ccc([N+](=O)[O-])o1, the Potency was 1.03 µM (active).
With CN1CCN(C(=O)/C=C/c2ccc([N+](=O)[O-])o2)CC1 the Potency was 0.818 µM (active).
For Cc1cccc(-n2nc([N+](=O)[O-])c(=NCc3cccnc3)n2O)c1, the Potency was 4.1 µM (active).
For O=C(CCN1C(=O)c2ccccc2C1=O)NCc1ccc(F)cc1, the Potency was “inactive”.
In the case of Cc1cccc(NC(=O)N2CCN(Cc3ccc4c(c3)OCO4)CC2)c1C, the Potency is reported as “inactive”.
In the case of CCN(CC)CCOC(=O)c1ccc(N/C=C(/C#N)c2nc(-c3cc4ccccc4oc3=O)cs2)cc1, the Potency is reported as 0.516 µM (active).
With COc1cc2nc(N3CCCCC3)nc(NC3CCN(Cc4ccccc4)CC3)c2cc1OC the Potency was 2.05 µM (active).
In the case of O=C(CSc1ccsc1[N+](=O)[O-])NCCc1ccccc1, the Potency is reported as 0.818 µM (active).
In the case of Clc1ccc2c(N/N=C/c3cccc(Br)c3)ccnc2c1, the Potency is reported as 1.45 µM (active).
With C[n+]1ccnc2ccccc21 the Potency was 2.59 µM (active).
With CCOc1ccc(-c2cc(C(=O)N3CCN(c4ccccn4)CC3)c3ccccc3n2)cc1 the Potency was 1.63 µM (active) and 1.45 µM (active) and 3.26 µM (active).
For Cc1c(C(=O)c2ccc(Cl)cc2[N+](=O)[O-])c2ccccn2c1CCC#N, the Potency was 0.41 µM (active).
In the case of Cc1ccc(C)c(Sc2ccc(NC(=O)CCl)cc2)c1, the Potency is reported as 0.918 µM (active).
With CCN(CC(=O)NCc1cccs1)C(=O)c1ccc([N+](=O)[O-])o1 the Potency was 0.41 µM (active).
With Cc1ccc(CN=c2c([N+](=O)[O-])nn(-c3cccc(Cl)c3)n2O)cc1 the Potency was 18.3 µM (active).
With O=C(N/N=C\c1ccc([N+](=O)[O-])s1)c1cncc(Br)c1 the Potency was 2.9 µM (active).
In the case of CC(NC(=O)c1ccc([N+](=O)[O-])o1)C1CC2CCC1C2 (stereo not given), the Potency is reported as 1.45 µM (active).
In the case of N#C/C(=C(/O)c1ccc([N+](=O)[O-])o1)c1nc2ccccc2[nH]1, the Potency is reported as 0.326 µM (active).
In the case of CC(C)Oc1ccccc1C1Nc2ccccc2C(=O)N1c1ccc2c(c1)OCCO2 (stereo not given), the Potency is reported as 5.16 µM (active).
For O=C(COC(=O)c1ccccc1)Nc1ncc([N+](=O)[O-])s1, the Potency was 3.65 µM (active).
In the case of CC1CC(C)CN(C(=O)/C=C/c2ccc([N+](=O)[O-])s2)C1 (stereo not given), the Potency is reported as 4.6 µM (active).
For COc1ccc(C(=O)Nc2ccc3[nH]ccc3c2)cc1, the Potency was 0.41 µM (active).
With CC(=O)c1c(COC(=O)c2ccccc2Cl)nc2ccccc2[n+]1[O-] the Potency was 14.5 µM (active).
In the case of Cc1ccc(CSc2nc3ccncc3[nH]2)cc1, the Potency is reported as 0.259 µM (active).
With CC1CCN(c2ccc(NC(=O)c3ccc([N+](=O)[O-])o3)cc2)CC1 the Potency was 1.16 µM (active).
With O=c1c2c([N+](=O)[O-])cc([N+](=O)[O-])cc2nc2ccccn12 the Potency was 2.59 µM (active).
With Cc1ccc(C(=O)c2c3ccc([N+](=O)[O-])cc3[n+]([O-])n2CCCC(N)=O)cc1 the Potency was 3.65 µM (active).
For O=[N+]([O-])c1ccccc1S(=O)(=O)Oc1ccc(/C=N/n2cnnc2)cc1, the Potency was 0.516 µM (active).
For CC(=O)CSc1ccc(-c2nc3cc(C)c(C)cc3[nH]2)cn1, the Potency was 2.05 µM (active).
With COc1cc(NC(=O)c2ccc([N+](=O)[O-])o2)ccc1NC(=O)c1ccco1 the Potency was 0.579 µM (active).
For CN=C1C=C/C(=N/N=c2\ccn(O)cc2C)C=C1C, the Potency was 1.45 µM (active).
With O=[N+]([O-])c1nn(-c2ccc3c(c2)OCCO3)n(O)c1=NCCCO the Potency was 2.05 µM (active).
In the case of CCOC(=O)c1c(NC(=O)CS(=O)(=O)c2cn(CC)c3ccccc23)sc2c1CCCCC2, the Potency is reported as “inactive”.
For Cc1cc(C)cc(N=c2c([N+](=O)[O-])nn(-c3cccc(Cl)c3)n2O)c1, the Potency was 3.26 µM (active).
In the case of CCCCCC(=O)N/N=C/c1ccc([N+](=O)[O-])o1, the Potency is reported as 0.579 µM (active).
With O=C(CSc1nnc(NC(=O)c2c(F)cccc2F)s1)Nc1ccc(F)cc1 the Potency was “inactive”.
In the case of O=[N+]([O-])c1ccc(/C=N/Nc2ncccc2[N+](=O)[O-])s1, the Potency is reported as 2.31 µM (active).
For COc1ccc(-c2cn3ccsc3n2)cc1, the Potency was 9.18 µM (active).
In the case of COc1cccc(CSc2nc3ccncc3[nH]2)c1, the Potency is reported as 1.63 µM (active).
In the case of O=C(c1ccco1)N1CCN(c2c([N+](=O)[O-])nn(-c3cccc(Cl)c3)[n+]2[O-])CC1, the Potency is reported as 2.59 µM (active).
With CC(=O)Nc1ccc(S(=O)(=O)N(CCc2ccccc2)CC(=O)N/N=C/c2ccc(C(=O)O)cc2)cc1 the Potency was “inactive”.
For CCNc1ccc(N=Nc2c(C)n(C)n(-c3ccccc3)c2=O)cc1, the Potency was 0.729 µM (active).
In the case of O=C(/C=C/c1ccc([N+](=O)[O-])s1)N1CCN(c2ccccc2)CC1, the Potency is reported as 1.45 µM (active).
With O=[N+]([O-])c1ccc(CSc2nnc(-c3cnccn3)o2)cc1 the Potency was 2.31 µM (active).
In the case of O=C(Cc1ccc2c(c1)OCO2)NN=Cc1ccc([N+](=O)[O-])o1, the Potency is reported as 0.918 µM (active).
For CCOC(=O)C1=C(C)N=c2s/c(=C/c3cccc([N+](=O)[O-])c3O)c(=O)n2C1c1ccccc1 (stereo not given), the Potency was 2.31 µM (active).
For O=[N+]([O-])c1cc(C(F)(F)F)ccc1Oc1cccnc1[N+](=O)[O-], the Potency was 4.1 µM (active).
In the case of N/C(=N\N=Cc1ccc2c(c1)OCO2)NN=Cc1ccc2c(c1)OCO2, the Potency is reported as 4.1 µM (active).
In the case of COc1ccc(C(=O)Nc2ccc(C)cn2)c(OC)c1, the Potency is reported as 0.579 µM (active).
In the case of Cc1onc(-c2ccccc2Cl)c1C(=O)NNC(=O)c1ccc(F)cc1, the Potency is reported as “inactive”.
For O=C(CCc1ccccc1)Nc1ncc([N+](=O)[O-])s1, the Potency was 0.23 µM (active).
In the case of O=C(Nc1ccc(OCC(=O)N2CCOCC2)cc1)c1ccccc1F, the Potency is reported as 7.29 µM (active).
In the case of O=C(Nc1ccccc1)Nc1ncc([N+](=O)[O-])s1, the Potency is reported as 4.1 µM (active).
In the case of Cn1nc(-c2ccc(Cl)cc2)nc2c(=O)n(C)c(=O)nc1-2, the Potency is reported as 0.13 µM (active).
In the case of Clc1ccc2c(N/N=C/c3ccc(Br)cc3)ccnc2c1, the Potency is reported as 0.516 µM (active).
In the case of O=C(Nc1c(Cl)ccc2nsnc12)c1ccc([N+](=O)[O-])o1, the Potency is reported as 1.3 µM (active).
With Cc1ccc(SCCNC(=O)c2ccccc2F)cc1 the Potency was “inactive”.
For CC(Oc1ccccc1)C(=O)Nc1nnc(S(=O)(=O)N2CCCCC2)s1 (stereo not given), the Potency was 3.65 µM (active).
In the case of Cc1ccc(N=c2c([N+](=O)[O-])nn(-c3ccccc3)n2O)c(C)c1, the Potency is reported as 1.03 µM (active).
In the case of COc1ccc2c3n([n+]([O-])c2c1)CCN=C3c1cc(Cl)c(N)c(Cl)c1, the Potency is reported as 0.183 µM (active).
With CN1CCN(c2ccc(NC(=O)c3ccc([N+](=O)[O-])o3)cc2Cl)CC1 the Potency was 1.3 µM (active).
With O=C(Nc1ccc(N2CCN(C(=O)c3ccccc3)CC2)cc1)c1ccc([N+](=O)[O-])o1 the Potency was 0.818 µM (active).
With C(=C\c1cnc2ccccc2n1)/c1ccc2c(c1)OCO2 the Potency was 2.31 µM (active).
In the case of O=C1c2cc([N+](=O)[O-])cc3cc([N+](=O)[O-])cc(c23)C(=O)N1c1ccccn1, the Potency is reported as 1.83 µM (active).
With CCC1CCCCN1C(=O)c1ccc([N+](=O)[O-])o1 (stereo not given) the Potency was 1.83 µM (active).
For Cc1[nH]n(S(=O)(=O)Cc2ccccc2)c(=O)c1N=Nc1ccccc1Cl, the Potency was 2.31 µM (active).
In the case of O=c1[nH]c(=O)c2cc([N+](=O)[O-])cc([N+](=O)[O-])c2[nH]1, the Potency is reported as 4.1 µM (active).
With CCS(=O)(=O)N1Cc2ccccc2CC1C(=O)Nc1ccccc1OC (stereo not given) the Potency was “inactive”.
For Cc1cc(C)c2sc(NC(=O)c3ccc([N+](=O)[O-])o3)nc2c1, the Potency was 1.16 µM (active).
With Cc1cc(C(=O)N/N=C/c2ccc([N+](=O)[O-])o2)c(C)o1 the Potency was 0.579 µM (active).
With CN(Cc1ccccc1)C(=O)c1ccc(NC(=O)Cc2cccc(NC(=O)C3CCN(C(=O)C4CC4)CC3)c2)cc1 the Potency was “inactive”.
For O=[n+]1c2c(n([O-])c3cc(Cl)ccc31)CCCC2, the Potency was 4.6 µM (active).
In the case of Cc1nc2cc(-c3ccc(Cl)cc3)nn2c(NCCN(C)C)c1C, the Potency is reported as 0.918 µM (active).
For Cc1nc2c(N=Nc3ccccc3F)c(N)nn2c(N)c1C#N, the Potency was 4.6 µM (active).
In the case of O=C1S/C(=C\c2ccc(O)c([N+](=O)[O-])c2)C(=O)N1c1ccccc1Cl, the Potency is reported as 1.63 µM (active).
For O=C(Nc1nc2c(F)cc(F)cc2s1)c1ccc([N+](=O)[O-])o1, the Potency was 1.16 µM (active).
With CCCSc1ccc2nc(NC(=O)OC)[nH]c2c1 the Potency was 0.516 µM (active).
In the case of CC1CCCCC1NC(=O)COc1cccnc1[N+](=O)[O-] (stereo not given), the Potency is reported as 2.31 µM (active).
With Cc1onc(-c2ccccc2)c1NC(=O)N(Cc1ccccc1)C(C)C the Potency was “inactive”.
For O=[N+]([O-])c1nn(-c2ccc(Cl)cc2)n(O)c1=NCc1ccccc1, the Potency was 9.18 µM (active).
For O=C(Cn1ccnc1[N+](=O)[O-])NCc1ccccc1, the Potency was 1.3 µM (active).
For N#C/C(=C(/O)c1ccc([N+](=O)[O-])s1)c1nc2ccccc2[nH]1, the Potency was 2.31 µM (active).
With CCOC(=O)CSc1ccc(C(=O)NCCCN2CCOCC2)cc1[N+](=O)[O-] the Potency was 18.3 µM (active).
In the case of Cc1ccc(NC(C)C(=O)N/N=C/c2ccc([N+](=O)[O-])s2)cc1 (stereo not given), the Potency is reported as 2.9 µM (active).
In the case of O=c1c2ccccc2nc(/C=C/c2ccc([N+](=O)[O-])o2)n1CCCO, the Potency is reported as 0.579 µM (active).
In the case of O=C(Nc1ccc2nc(-c3ccco3)[nH]c2c1)c1cccs1, the Potency is reported as 5.79 µM (active).
Potency means the concentration at half of the fitted maximal effect.
